The values that follow come from paper PMC7862700, “An all-to-all approach to the identification of sequence-specific readers for epigenetic DNA modifications on cytosine”.

What all share (assay): DAPPL (digital affinity profiling via proximity ligation, sequencing); 10 mM Tris-HCl pH 7.5, 50 mM NaCl, 1 mM DTT, 4% glycerol, room temperature, 30 min; GST-TFs on glutathione beads, 16-mer random dsDNA library, 0.1% formaldehyde crosslink after washing; high values mean tight binding
One assay concerns the target T1, FEV (Homo sapiens, UniProt Q99581 1-238).
T1 sequence: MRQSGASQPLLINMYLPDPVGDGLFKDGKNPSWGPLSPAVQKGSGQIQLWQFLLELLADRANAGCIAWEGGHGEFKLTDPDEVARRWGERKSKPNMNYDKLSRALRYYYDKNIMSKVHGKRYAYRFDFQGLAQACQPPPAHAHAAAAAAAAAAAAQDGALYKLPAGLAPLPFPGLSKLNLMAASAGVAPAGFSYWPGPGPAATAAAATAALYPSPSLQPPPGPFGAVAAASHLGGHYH
The following applies: protein: recombinant; tags: N-terminal GST; dsDNA, one strand shown. A digest of the protocol: (§1)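 Binding signal is given per hexamer as its read frequency for a factor divided by its frequency in the tag-only sample. GST-fused human transcription factors were expressed in yeast, captured on glutathione beads, barcoded with DNA and pooled with that sample, then incubated with 200 nmole of a 16-mer random double-stranded DNA library in Tris/NaCl/DTT/glycerol buffer for 30 min at room temperature. The pools were then washed, crosslinked, proximity-ligated, amplified by PCR and sequenced on an Illumina NextSeq500.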

A further assay has as its target ETV5 (Homo sapiens, UniProt P41161 1-510). The following applies: protein: recombinant; tags: N-terminal GST; dsDNA, one strand shown. A digest of the protocol: as §1
The target in a further assay is HSF1 (Homo sapiens, UniProt Q00613 1-529). The following applies: protein: recombinant; tags: N-terminal GST; chain copies: 3; dsDNA, one strand shown. A digest of the protocol: as §1
HSF1, sequence (Q00613 whole entry): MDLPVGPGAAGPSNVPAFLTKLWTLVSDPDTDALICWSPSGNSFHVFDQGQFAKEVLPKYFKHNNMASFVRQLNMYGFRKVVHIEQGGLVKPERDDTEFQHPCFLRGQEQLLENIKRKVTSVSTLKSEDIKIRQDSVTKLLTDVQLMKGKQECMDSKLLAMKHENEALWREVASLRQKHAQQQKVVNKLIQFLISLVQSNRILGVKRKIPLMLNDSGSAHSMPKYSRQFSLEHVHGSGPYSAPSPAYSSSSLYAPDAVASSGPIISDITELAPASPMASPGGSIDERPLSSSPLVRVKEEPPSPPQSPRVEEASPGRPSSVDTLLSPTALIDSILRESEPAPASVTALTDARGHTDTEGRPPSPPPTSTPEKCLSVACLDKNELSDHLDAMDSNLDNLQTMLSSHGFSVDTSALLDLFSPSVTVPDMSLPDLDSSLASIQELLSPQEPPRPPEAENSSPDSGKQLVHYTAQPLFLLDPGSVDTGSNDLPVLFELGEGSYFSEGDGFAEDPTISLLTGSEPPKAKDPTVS
The next assay concerns the target T2, SPIC (Homo sapiens, UniProt Q8N5J4 1-248).
T2 sequence: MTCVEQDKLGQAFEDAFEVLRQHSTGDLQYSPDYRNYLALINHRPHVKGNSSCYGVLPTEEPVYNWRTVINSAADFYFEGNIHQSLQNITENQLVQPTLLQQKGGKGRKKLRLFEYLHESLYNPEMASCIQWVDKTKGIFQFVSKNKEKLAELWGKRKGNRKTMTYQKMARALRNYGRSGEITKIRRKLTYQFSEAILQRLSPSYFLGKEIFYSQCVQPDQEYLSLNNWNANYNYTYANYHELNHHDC
The following applies: protein: recombinant; tags: N-terminal GST; dsDNA, one strand shown. A digest of the protocol:
as §1

The target of a further assay is ELF4 (Homo sapiens, UniProt Q99607 1-663). The following applies: protein: recombinant; tags: N-terminal GST; dsDNA, one strand shown. A digest of the protocol: as §1
ELF4, sequence (Q99607 whole entry): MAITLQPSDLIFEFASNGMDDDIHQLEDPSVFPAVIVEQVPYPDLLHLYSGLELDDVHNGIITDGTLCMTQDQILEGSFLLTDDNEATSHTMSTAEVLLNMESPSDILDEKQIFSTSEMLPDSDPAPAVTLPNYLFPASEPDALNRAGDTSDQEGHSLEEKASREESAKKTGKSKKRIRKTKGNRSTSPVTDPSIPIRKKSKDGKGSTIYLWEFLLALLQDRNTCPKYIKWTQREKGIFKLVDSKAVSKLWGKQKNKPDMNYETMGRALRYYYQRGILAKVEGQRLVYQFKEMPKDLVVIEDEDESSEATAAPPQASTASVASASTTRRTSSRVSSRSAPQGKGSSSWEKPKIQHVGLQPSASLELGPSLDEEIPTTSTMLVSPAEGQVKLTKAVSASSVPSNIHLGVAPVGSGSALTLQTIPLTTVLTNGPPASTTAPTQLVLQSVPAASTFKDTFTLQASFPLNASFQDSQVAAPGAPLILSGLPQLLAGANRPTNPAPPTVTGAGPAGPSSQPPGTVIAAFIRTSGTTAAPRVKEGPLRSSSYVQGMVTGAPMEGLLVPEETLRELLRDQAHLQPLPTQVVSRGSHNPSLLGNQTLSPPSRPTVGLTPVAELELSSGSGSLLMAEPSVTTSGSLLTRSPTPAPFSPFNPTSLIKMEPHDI
In a further assay the target is T3, ELK4 (Homo sapiens, UniProt P28324-2 1-405).
T3 sequence: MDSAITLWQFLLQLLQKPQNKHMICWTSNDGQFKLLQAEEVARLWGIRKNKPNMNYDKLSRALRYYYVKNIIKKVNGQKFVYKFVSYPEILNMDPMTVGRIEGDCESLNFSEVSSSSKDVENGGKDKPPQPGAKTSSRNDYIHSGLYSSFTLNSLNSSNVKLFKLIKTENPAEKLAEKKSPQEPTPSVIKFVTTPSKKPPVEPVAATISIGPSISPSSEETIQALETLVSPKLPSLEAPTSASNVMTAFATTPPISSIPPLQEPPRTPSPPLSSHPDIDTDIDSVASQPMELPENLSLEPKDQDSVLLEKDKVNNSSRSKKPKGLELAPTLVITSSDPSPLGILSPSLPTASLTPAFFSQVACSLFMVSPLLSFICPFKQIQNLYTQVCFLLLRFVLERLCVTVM
The settings on record: protein: recombinant; tags: N-terminal GST; dsDNA, one strand shown. A digest of the protocol: as §1

A further assay concerns the target T4, ETV2 (Homo sapiens, UniProt O00321 1-342).
T4 sequence: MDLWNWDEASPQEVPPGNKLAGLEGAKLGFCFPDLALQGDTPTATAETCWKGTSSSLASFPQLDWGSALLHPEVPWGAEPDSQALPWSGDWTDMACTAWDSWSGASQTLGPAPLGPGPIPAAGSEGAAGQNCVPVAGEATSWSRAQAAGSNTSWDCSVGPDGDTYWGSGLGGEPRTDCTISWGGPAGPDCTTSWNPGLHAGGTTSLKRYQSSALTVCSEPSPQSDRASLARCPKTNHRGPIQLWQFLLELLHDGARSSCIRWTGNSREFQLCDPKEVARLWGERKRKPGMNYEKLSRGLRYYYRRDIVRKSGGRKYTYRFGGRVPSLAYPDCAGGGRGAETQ
The following applies: protein: recombinant; tags: N-terminal GST; dsDNA, one strand shown. A digest of the protocol: as §1

The target in the next assay is T5, ELF3 (Homo sapiens, UniProt P78545 1-371).
T5 sequence: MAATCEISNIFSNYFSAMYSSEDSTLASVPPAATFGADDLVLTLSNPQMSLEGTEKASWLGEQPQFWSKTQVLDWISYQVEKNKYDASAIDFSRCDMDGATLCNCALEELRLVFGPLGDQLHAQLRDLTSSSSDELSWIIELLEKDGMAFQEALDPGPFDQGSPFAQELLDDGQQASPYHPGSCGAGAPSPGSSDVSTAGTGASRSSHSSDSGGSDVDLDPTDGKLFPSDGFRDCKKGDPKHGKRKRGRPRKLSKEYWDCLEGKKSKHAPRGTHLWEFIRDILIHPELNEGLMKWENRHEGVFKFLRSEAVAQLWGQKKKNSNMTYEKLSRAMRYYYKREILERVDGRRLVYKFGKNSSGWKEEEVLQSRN
The settings on record: protein: recombinant; tags: N-terminal GST; dsDNA, one strand shown. A digest of the protocol:
as §1

For a further assay, the target named is CRX (Homo sapiens, UniProt O43186 1-299). The settings on record: protein: recombinant; tags: N-terminal GST; dsDNA, one strand shown. A digest of the protocol:
as §1

The target of a further assay is ETV1 (Homo sapiens, UniProt P50549 1-477). The settings on record: protein: recombinant; tags: N-terminal GST; dsDNA, one strand shown. A digest of the protocol:
as §1

In the next assay the target is T6, ERF (Homo sapiens, UniProt P50548 1-548).
T6 sequence: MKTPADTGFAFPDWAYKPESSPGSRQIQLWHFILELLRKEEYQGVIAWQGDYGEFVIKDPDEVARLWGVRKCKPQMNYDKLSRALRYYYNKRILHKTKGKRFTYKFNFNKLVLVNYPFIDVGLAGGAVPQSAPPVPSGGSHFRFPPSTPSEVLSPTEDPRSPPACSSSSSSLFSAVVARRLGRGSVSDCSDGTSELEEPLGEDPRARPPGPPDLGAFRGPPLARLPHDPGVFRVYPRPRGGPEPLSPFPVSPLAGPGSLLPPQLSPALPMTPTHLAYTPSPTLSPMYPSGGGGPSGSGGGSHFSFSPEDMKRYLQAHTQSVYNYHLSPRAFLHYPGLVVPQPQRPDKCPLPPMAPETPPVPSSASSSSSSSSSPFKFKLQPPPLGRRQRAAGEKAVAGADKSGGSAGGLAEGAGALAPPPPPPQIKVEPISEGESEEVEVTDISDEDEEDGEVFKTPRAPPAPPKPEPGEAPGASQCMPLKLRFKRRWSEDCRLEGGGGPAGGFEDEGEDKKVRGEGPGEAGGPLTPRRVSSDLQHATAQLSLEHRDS
The following applies: protein: recombinant; tags: N-terminal GST; dsDNA, one strand shown. A digest of the protocol:
as §1

The next assay deals with T7, ETV3L (Homo sapiens, UniProt Q6ZN32 1-361).
T7 sequence: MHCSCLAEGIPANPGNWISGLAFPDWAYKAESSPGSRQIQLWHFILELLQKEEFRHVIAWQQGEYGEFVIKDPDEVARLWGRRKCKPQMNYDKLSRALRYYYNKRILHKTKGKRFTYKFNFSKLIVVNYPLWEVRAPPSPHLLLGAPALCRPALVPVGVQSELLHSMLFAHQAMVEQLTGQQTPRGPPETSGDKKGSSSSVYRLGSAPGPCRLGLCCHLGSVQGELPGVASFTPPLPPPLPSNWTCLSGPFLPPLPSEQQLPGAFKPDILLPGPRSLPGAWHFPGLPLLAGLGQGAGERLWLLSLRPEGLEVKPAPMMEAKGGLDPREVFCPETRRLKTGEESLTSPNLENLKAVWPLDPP
The following applies: protein: recombinant; tags: N-terminal GST; dsDNA, one strand shown. A digest of the protocol:
as §1

The next assay addresses T8, ETS2 (Homo sapiens, UniProt P15036 1-469).
T8 sequence: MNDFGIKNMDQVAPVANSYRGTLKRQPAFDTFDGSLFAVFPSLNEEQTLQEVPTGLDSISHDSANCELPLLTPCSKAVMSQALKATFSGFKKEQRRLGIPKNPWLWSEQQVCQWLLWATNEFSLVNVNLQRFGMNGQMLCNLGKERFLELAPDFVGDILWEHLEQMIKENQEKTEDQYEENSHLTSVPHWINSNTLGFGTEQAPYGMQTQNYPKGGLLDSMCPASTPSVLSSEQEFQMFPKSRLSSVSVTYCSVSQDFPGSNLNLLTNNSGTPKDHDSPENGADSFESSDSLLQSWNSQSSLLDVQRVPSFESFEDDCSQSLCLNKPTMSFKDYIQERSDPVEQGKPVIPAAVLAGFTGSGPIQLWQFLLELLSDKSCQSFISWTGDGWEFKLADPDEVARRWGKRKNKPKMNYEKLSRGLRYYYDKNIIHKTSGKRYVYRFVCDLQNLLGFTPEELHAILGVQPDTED
The settings on record: protein: recombinant; tags: N-terminal GST; dsDNA, one strand shown. A digest of the protocol: as §1

The next assay deals with T9, SPDEF (Homo sapiens, UniProt O95238 1-335).
T9 sequence: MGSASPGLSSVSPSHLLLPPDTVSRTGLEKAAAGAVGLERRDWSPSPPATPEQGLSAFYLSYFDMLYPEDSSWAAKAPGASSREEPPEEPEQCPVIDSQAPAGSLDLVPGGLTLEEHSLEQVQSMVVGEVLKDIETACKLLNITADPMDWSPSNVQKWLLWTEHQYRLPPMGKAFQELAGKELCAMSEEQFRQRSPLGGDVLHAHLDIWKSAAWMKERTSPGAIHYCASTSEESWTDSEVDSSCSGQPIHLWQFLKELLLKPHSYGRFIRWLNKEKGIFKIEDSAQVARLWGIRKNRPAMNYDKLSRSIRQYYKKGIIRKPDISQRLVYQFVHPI
The following applies: protein: recombinant; tags: N-terminal GST; dsDNA, one strand shown. A digest of the protocol:
as §1

The target of a further assay is T10, ETV7 (Homo sapiens, UniProt Q9Y603 1-341).
T10 sequence: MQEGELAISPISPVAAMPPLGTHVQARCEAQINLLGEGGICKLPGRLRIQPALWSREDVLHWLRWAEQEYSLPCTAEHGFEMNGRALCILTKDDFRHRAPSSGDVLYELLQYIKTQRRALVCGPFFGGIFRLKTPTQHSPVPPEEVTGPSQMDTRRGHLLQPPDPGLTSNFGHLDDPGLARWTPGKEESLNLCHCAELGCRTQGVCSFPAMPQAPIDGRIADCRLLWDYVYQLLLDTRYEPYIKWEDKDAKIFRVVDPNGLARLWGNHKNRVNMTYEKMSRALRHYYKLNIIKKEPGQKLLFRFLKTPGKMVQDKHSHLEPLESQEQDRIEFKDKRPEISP
The following applies: protein: recombinant; tags: N-terminal GST; dsDNA, one strand shown. A digest of the protocol: as §1

A further assay deals with T11, ELF5 (Homo sapiens, UniProt Q9UKW6-2 1-255).
T11 sequence: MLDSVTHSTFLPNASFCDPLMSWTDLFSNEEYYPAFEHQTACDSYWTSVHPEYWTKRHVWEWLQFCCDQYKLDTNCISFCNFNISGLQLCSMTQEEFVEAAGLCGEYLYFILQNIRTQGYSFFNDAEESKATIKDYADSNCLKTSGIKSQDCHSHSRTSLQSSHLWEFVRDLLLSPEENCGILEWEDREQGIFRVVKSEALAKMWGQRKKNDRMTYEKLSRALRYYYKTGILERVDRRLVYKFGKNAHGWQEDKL
The settings on record: protein: recombinant; tags: N-terminal GST; dsDNA, one strand shown. A digest of the protocol:
as §1

For another assay, the target named is T12, ETV3 (Homo sapiens, UniProt P41162-2 1-143).
T12 sequence: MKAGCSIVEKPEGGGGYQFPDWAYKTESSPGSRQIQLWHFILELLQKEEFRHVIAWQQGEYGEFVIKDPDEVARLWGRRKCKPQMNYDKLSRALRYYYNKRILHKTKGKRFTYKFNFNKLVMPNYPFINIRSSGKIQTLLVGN
The following applies: protein: recombinant; tags: N-terminal GST; dsDNA, one strand shown. A digest of the protocol:
as §1

The target of a further assay is ETV6 (Homo sapiens, UniProt P41212 1-452). The following applies: protein: recombinant; tags: N-terminal GST; dsDNA, one strand shown. A digest of the protocol:
as §1

ETV1, sequence (P50549 whole entry): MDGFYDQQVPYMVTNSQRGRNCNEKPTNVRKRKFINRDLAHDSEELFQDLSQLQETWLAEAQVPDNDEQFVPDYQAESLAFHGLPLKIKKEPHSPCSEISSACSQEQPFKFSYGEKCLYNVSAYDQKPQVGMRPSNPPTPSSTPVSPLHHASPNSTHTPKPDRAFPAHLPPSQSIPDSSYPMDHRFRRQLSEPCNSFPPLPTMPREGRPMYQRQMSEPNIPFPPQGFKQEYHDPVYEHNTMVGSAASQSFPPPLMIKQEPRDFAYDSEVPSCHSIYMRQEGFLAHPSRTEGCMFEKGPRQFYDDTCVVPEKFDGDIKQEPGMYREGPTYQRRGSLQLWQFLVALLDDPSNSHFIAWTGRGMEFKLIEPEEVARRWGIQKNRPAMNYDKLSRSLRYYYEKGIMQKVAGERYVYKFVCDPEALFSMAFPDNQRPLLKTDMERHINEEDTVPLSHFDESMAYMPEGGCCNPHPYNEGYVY
ETV6, sequence (P41212 whole entry): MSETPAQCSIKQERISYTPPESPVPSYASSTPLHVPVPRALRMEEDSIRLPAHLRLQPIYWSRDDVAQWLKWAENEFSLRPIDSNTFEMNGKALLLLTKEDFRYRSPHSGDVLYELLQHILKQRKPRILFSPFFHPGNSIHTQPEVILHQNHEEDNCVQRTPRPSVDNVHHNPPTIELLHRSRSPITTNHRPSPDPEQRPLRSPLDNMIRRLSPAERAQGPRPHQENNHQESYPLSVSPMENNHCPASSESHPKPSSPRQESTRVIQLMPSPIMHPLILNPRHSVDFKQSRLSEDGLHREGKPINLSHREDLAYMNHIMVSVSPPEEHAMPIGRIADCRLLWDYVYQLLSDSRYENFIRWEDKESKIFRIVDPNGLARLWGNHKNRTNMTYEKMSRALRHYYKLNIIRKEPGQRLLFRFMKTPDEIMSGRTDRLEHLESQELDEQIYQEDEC
CRX, sequence (O43186 whole entry): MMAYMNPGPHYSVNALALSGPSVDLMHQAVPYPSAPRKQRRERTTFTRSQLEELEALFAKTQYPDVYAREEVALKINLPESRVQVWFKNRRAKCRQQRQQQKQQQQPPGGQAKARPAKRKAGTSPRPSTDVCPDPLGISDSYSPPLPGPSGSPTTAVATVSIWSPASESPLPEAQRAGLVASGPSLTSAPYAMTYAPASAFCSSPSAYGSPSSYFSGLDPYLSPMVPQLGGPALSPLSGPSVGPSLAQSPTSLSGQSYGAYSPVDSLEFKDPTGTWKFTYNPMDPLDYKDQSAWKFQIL
ETV5, sequence (P41161 whole entry): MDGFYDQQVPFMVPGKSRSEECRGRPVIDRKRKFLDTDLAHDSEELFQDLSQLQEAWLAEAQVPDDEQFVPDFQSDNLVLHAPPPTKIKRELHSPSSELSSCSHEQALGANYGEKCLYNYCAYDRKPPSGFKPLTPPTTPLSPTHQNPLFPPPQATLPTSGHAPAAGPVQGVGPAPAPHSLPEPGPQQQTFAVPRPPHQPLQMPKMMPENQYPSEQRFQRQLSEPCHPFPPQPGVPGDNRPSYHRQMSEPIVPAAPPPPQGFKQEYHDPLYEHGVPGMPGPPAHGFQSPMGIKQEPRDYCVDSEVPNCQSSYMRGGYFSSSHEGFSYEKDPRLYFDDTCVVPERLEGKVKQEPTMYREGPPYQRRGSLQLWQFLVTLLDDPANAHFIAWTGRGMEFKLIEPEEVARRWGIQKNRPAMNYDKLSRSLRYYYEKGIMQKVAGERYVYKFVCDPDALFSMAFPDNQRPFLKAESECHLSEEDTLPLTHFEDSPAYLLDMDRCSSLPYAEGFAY

In the case of AACAAC, the binding signal was 1.26 fold enrichment (6-mer frequency, TF over GST control) with FEV; 1.24 fold enrichment (6-mer frequency, TF over GST control) with ETV5; 1.14 fold enrichment (6-mer frequency, TF over GST control) with HSF1; 1.2 fold enrichment (6-mer frequency, TF over GST control) in the assay with SPIC; 1.26 fold enrichment (6-mer frequency, TF over GST control) with ELF4; 1.27 fold enrichment (6-mer frequency, TF over GST control) in the assay with ELK4. For the same sequence, the binding signal with ETV2 was 1.34 fold enrichment (6-mer frequency, TF over GST control); in the assay with ELF3, 1.31 fold enrichment (6-mer frequency, TF over GST control); with CRX, 1.04 fold enrichment (6-mer frequency, TF over GST control); with ETV1, 1.23 fold enrichment (6-mer frequency, TF over GST control); in the assay with ERF, 1.35 fold enrichment (6-mer frequency, TF over GST control); in the assay with ETV3L it was 1.25 fold enrichment (6-mer frequency, TF over GST control). Also, the binding signal with ETS2 is 1.33 fold enrichment (6-mer frequency, TF over GST control); with SPDEF, 1.27 fold enrichment (6-mer frequency, TF over GST control); in the assay with ETV7 it was 1.3 fold enrichment (6-mer frequency, TF over GST control); with ELF5, 1.28 fold enrichment (6-mer frequency, TF over GST control); in the assay with ETV3, 1.37 fold enrichment (6-mer frequency, TF over GST control); with ETV6, 1.35 fold enrichment (6-mer frequency, TF over GST control).
